In one experiment the test system is Klebsiella pneumoniae. Conditions: Concentration 32 ug.mL-1;; ASSAY_TEST Inhibition of Bacterial Growth; detection method Absorption (OD600); MEDIA CAMHB; plate type 384well; NBS; CORNING #3640; time 18 hr.
For the next experiment, the system named is Candida albicans. Conditions: Concentration 32 ug.mL-1; ASSAY_TEST Inhibition of Fungal Growth; detection method Absorption (OD530).
Another experiment concerns Cryptococcus neoformans. Conditions: Concentration 32 ug.mL-1; ASSAY_TEST Inhibition of Fungal Growth; detection method Resazurin; Absorption (OD600-OD570); plate type 384well; NBS; CORNING #3640.

Each structure is given as a SMILES string. Measured potencies and affinities stand elsewhere.

Consider `O=C(CCc1nnc2c3cc(-c4ccc(Cl)cc4)nn3ccn12)N1CCN(c2ccccn2)CC1`, for which the figures for the Inhibition in the experiment with Klebsiella pneumoniae, with Candida albicans and in the experiment with Cryptococcus neoformans were 12.64%, -0.78% and -16.65%, respectively.

Regarding `Cc1cccc(NC(=O)c2ccc3nn(CC(=O)N4CCc5ccccc5C4)c(=O)n3c2)c1`, the values for the Inhibition in the experiment on Klebsiella pneumoniae, in the experiment with Candida albicans and with Cryptococcus neoformans were -2%, 12.37% and -12.59%, respectively.

For the compound `CCc1ccc(N(Cc2ccc(OC)cc2)S(=O)(=O)c2cccn3c(C)nnc23)cc1`, the Inhibition (in general, the drop in the measured response relative to a control, in per cent) in the experiment with Klebsiella pneumoniae is 6.54%; in the experiment on Candida albicans, 3.18%; in the experiment with Cryptococcus neoformans, -10.92%.

Turning to `Cc1ccc(NC(=O)Cn2nc3ccc(SC4CCCCC4)nn3c2=O)cc1C`, the Inhibition is -2.51% in the experiment with Klebsiella pneumoniae, 4.67% in the experiment on Candida albicans and -21.19% with Cryptococcus neoformans.

For `O=C(CSc1nnc2c(=O)n(-c3ccc(Br)cc3)ccn12)Nc1cccc(Cl)c1`, the Inhibition in the experiment on Klebsiella pneumoniae is on record as 6.37%; in the experiment on Candida albicans, 6.02%; in the experiment on Cryptococcus neoformans, -15.78%.

For `Cc1oc(-c2cccc(Cl)c2)nc1CSc1nc2ccccc2n2c(C(C)C)nnc12`, the Inhibition in the experiment on Klebsiella pneumoniae was 8.12%; with Candida albicans, 1.38%; in the experiment on Cryptococcus neoformans, -17.47%.

Regarding `Cc1ccc(-c2cc3c4nn(CC(=O)Nc5ccccc5C)c(=O)n4ccn3n2)cc1C`, the Inhibition in the experiment on Klebsiella pneumoniae is reported as 7.72%; with Candida albicans, 19.26%; in the experiment with Cryptococcus neoformans, -10.57%.

In the case of `CCN(C(=O)CSc1nnc2c3cc(-c4ccc(OC)cc4)nn3ccn12)c1ccccc1`, the Inhibition with Klebsiella pneumoniae is reported as 4.95%; in the experiment with Candida albicans, 2.01%; in the experiment with Cryptococcus neoformans it was -1.74%.

Regarding `O=C(CSc1nnc2c(=O)n(-c3ccccc3)ccn12)Nc1ccc(F)cc1F`, the Inhibition with Klebsiella pneumoniae is on record as 1.13%; in the experiment with Candida albicans, 1.82%; with Cryptococcus neoformans it was -4.59%.

On to `COc1ccc(NC(=O)Cn2nc3c4cc(-c5ccc(C)c(C)c5)nn4ccn3c2=O)cc1OC`, for which the results for the Inhibition in the experiment with Klebsiella pneumoniae, in the experiment on Candida albicans and in the experiment with Cryptococcus neoformans were 13.24%, 0.2% and -30.03%, respectively.

In the case of `O=C(Cn1nc2ccc(SCc3ccc(Cl)cc3)nn2c1=O)Nc1ccccc1C(F)(F)F`, the results for the Inhibition with Klebsiella pneumoniae, with Candida albicans and with Cryptococcus neoformans were 7.36%, 1.76% and -11.3%, respectively.

In the case of `O=C(Cn1nc2c3c4c(sc3ncn2c1=O)CCCC4)Nc1ccc2c(c1)OCO2`, the Inhibition with Klebsiella pneumoniae was 4.23%; in the experiment with Candida albicans it was 4.71%; with Cryptococcus neoformans, -14.52%.

`COc1ccc(NC(=O)CSc2nnc3c(=O)n(-c4ccccc4)ccn23)cc1OC`: the Inhibition is listed as 12.94% in the experiment on Klebsiella pneumoniae, 3.46% in the experiment with Candida albicans and -16.1% in the experiment with Cryptococcus neoformans.

Regarding `COc1cccc(-n2ccn3c(-c4ccc([N+](=O)[O-])cc4)nnc3c2=O)c1`, the Inhibition in the experiment with Klebsiella pneumoniae was 6.14%; with Candida albicans, 1.66%; with Cryptococcus neoformans, -18.73%.

In the case of `COc1ccc(NC(=O)Cn2nc3c4cc(-c5ccc(Cl)cc5)nn4ccn3c2=O)c(OC)c1`, the Inhibition in the experiment on Klebsiella pneumoniae is 16.21%; in the experiment with Candida albicans, 1.15%; with Cryptococcus neoformans, -23.56%.

As to `CCc1nnc2ccc(S(=O)(=O)N(Cc3ccc(OC)cc3)c3ccc(F)cc3)cn12`, the Inhibition was 10.6% in the experiment on Klebsiella pneumoniae, 0.7% with Candida albicans and -9.28% in the experiment on Cryptococcus neoformans.

As for `CCOc1ccc(-n2ccn3c(SC(C)C(=O)Nc4ccc(OC)cc4)nnc3c2=O)cc1` (centres undefined), the Inhibition is 5.17% in the experiment with Klebsiella pneumoniae, 4.23% in the experiment with Candida albicans and -11.44% in the experiment with Cryptococcus neoformans.

For `Cc1nnc2ccc(S(=O)(=O)N(Cc3ccccc3F)c3ccc(F)c(F)c3)cn12`, the results for the Inhibition in the experiment on Klebsiella pneumoniae, in the experiment on Candida albicans and with Cryptococcus neoformans were 9.72%, 2.36% and -9.63%, respectively.

Take `COc1ccc(NC(=O)CSc2nnc3c(=O)n(-c4ccccc4OC)ccn23)cc1Cl`: the Inhibition is recorded as 12.69% with Klebsiella pneumoniae, 3.75% in the experiment on Candida albicans and -12.03% in the experiment with Cryptococcus neoformans.

In the case of `CC(C)c1nnc2c(=O)n(CC(=O)Nc3ccc(Cl)c(Cl)c3)c3ccccc3n12`, the Inhibition was 5.02% with Klebsiella pneumoniae, 3.27% with Candida albicans and -9.31% with Cryptococcus neoformans.

For `CCc1nnc2c(=O)n(CC(=O)Nc3ccc(NC(C)=O)cc3)c3ccccc3n12`, the values for the Inhibition with Klebsiella pneumoniae, in the experiment on Candida albicans and in the experiment on Cryptococcus neoformans were 5.97%, 5.77% and -14.46%, respectively.

Regarding `COc1ccc(NC(=O)Cn2nc3c(N4CC(C)CC(C)C4)nccn3c2=O)c(OC)c1` (centres undefined), the Inhibition is on record as 17.76% in the experiment with Klebsiella pneumoniae, 1.51% in the experiment with Candida albicans and -7.52% in the experiment with Cryptococcus neoformans.

For the compound `O=C(Cn1nc2c(N3CCN(c4ccccc4)CC3)nccn2c1=O)Nc1ccc2c(c1)OCO2`, the Inhibition with Klebsiella pneumoniae was 5.9%; with Candida albicans it was 4.15%; in the experiment on Cryptococcus neoformans it was -7.4%.

Take `Cc1ccccc1CN(c1ccc(Cl)cc1)S(=O)(=O)c1cccn2c(C)nnc12`: the Inhibition in the experiment with Klebsiella pneumoniae was 11.42%; in the experiment on Candida albicans it was 2.31%; in the experiment with Cryptococcus neoformans, -9.98%.

Regarding `COc1ccc(NC(=O)Cn2nc3c4cc(-c5ccc(C)cc5)nn4ccn3c2=O)cc1`, the Inhibition in the experiment on Klebsiella pneumoniae is given as -1.42%; in the experiment on Candida albicans it was -0.28%; in the experiment on Cryptococcus neoformans it was -12.53%.

As for `Cc1c(Cl)cccc1NC(=O)Cn1nc2c(N3CCOCC3)nc3ccccc3n2c1=O`, the figures for the Inhibition in the experiment with Klebsiella pneumoniae, in the experiment with Candida albicans and with Cryptococcus neoformans were 9.14%, 0.17% and -24%, respectively.

Regarding `CC(C)CCn1c(=O)c2sccc2n2c(=O)n(CC(=O)NC(C)C)nc12`, the Inhibition in the experiment with Klebsiella pneumoniae is 5.25%; in the experiment on Candida albicans, -0.52%; in the experiment on Cryptococcus neoformans it was -18.15%.

On to `CCc1nnc2c(SCC(=O)Nc3cccc(OC)c3)nc3ccccc3n12`, for which the Inhibition in the experiment on Klebsiella pneumoniae is listed as 3.16%; in the experiment on Candida albicans, 3.37%; in the experiment on Cryptococcus neoformans, -8.02%.
